Inconclusive results are not listed. A call without a number means that no potency is given here. Values without a mark were called inactive. Calls of active or inactive are those of the source. Unless noted, calls come from the whole dose curve.
Potency is the fitted concentration of half-maximal effect.

Nucleoprotein (Lymphocytic choriomeningitis virus (strain Armstrong)), sequence (P09992 whole entry, looked up): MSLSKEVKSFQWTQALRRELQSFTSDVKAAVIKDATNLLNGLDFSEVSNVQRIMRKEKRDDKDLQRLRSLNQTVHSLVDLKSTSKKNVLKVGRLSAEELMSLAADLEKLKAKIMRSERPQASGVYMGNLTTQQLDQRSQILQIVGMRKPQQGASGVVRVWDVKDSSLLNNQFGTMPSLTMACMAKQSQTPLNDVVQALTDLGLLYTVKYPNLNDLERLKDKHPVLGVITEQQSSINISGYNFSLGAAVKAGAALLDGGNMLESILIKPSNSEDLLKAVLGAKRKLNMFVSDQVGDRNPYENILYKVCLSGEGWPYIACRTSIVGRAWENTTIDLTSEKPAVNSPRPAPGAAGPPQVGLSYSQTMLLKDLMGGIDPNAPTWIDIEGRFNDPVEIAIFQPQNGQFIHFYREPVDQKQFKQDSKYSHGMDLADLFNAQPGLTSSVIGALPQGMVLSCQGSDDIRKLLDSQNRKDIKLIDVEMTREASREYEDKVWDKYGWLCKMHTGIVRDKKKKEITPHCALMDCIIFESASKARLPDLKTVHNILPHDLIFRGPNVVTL

Test system in one experiment: not listed separately
The experiment in a line: qHTS for Inhibitors of the Functional Ribonucleoprotein Complex (vRNP) of Lymphocytic Choriomeningitis Arenaviruses (LCMV): Viability assay - alamar blue signal for LCMV Primary Screen (AID 1347085; calls by dose curve; tested in HEK293 reporter line; note: nearly all actives have a fitted effect of over 80% in size). The note with it: alamar blue viability counter-screen, LCMV vRNP screen cells; series mostly up to 57.5 µM. Background: In qHTS, concentration-response curves come from the screen itself.
Consider `CC(=O)c1c(O)cc(O)cc1O`, for which the Potency entry was “inactive”.
With `COc1ccc([C@@H]2CC(=O)c3c(O)cc(O[C@@H]4OC(CO[C@@H]5OC(C)[C@H](O)[C@@H](O)[C@H]5O)[C@@H](O)[C@H](O)[C@H]4O)cc3O2)cc1O` (some centres not stated), the Potency entry is “inactive”.
The same measure, in the same setting: the value for `COC(=O)c1ccc(N2CC3CNC(=O)C2(C(=O)OC)N3C)cc1` (configuration not stated) was “inactive”; that for `C=C1[C@H]2O[C@H]2[C@@H](OC(C)=O)[C@@]2(C)[C@@H](OC(C)=O)C[C@@H](OC(C)=O)[C@@](C)(O)[C@@H]2[C@@H](OC(C)=O)[C@@]2(O)[C@@H](C)C(=O)O[C@H]2[C@H]1Cl` was “inactive”.
As for `CCCCCCCCCCCCC(=O)CCCCC(=O)O`, the Potency result is “inactive”.
On the same count and under the same terms, the value for `CC(C)C[C@H](NC(=O)c1cc2ccccc2s1)C(=O)N1CCN(C(=O)[C@H](CO)NS(=O)(=O)c2ccc(Cl)cc2Cl)CC1` was “inactive”; that for `CC[C@@H]1C=C(C)C[C@H](C)C[C@H](OC)[C@H]2O[C@@](O)(C(=O)C(=O)N3CCCC[C@@H]3C(=O)O[C@H](C(C)=C[C@@H]3CC[C@H](Cl)[C@H](OC)C3)[C@H](C)[C@@H](O)CC1=O)[C@H](C)C[C@H]2OC` was “inactive”.
Same read-out and setting: the value for `Fc1ccc(C(c2ccc(F)cc2)N2CCN(CC=Cc3ccccc3)CC2)cc1` was “inactive”; that for `CC(C)CNC(=O)/C=C/C=C/CCCC/C=C/c1ccc2c(c1)OCO2` was “inactive”; that for `CC1CC2CCCC(O)=C2C(=O)O1` (configuration not stated) was “inactive”.
Still for that read-out and setting: the value for `Cc1[nH]c(C=C2C(=O)Nc3ccccc32)c(C)c1CCC(=O)O` was 21.7 µM (active); that for `CC1=CCC(C(C)C)=CC1` was “inactive”; that for `COc1cc2c(OC(C)=O)c3c(c(-c4ccc5c(c4)OCO5)c2cc1OC)C(=O)OC3` was “inactive”.
As for `Oc1cc(O)cc(C=Cc2ccc(O)c(O)c2)c1`, the Potency result was “inactive”.
Still for that read-out and setting: under `COC(=O)c1cc(OC)cc(O)c1C(=O)c1c(O)cc(C)cc1O` stands “inactive”; under `CC(=O)O[C@H]1C[C@@H]2CC[C@@]1(C)C2(C)C`, “inactive”; under `C/C=C(/C)C(=O)O[C@@H]1[C@H](OC(=O)C=C(C)C)c2c(ccc3ccc(=O)oc23)OC1(C)C`, “inactive”.
The same measure, in the same setting: the value for `Cc1cc2c(c(C)c1CCO)C(=O)[C@H](C)C2` was “inactive”; that for `CCCCCCCCCCCCCCCCC` was “inactive”; that for `COc1ccc(C=CC(=O)Nc2ccccc2C(=O)O)cc1OC` was “inactive”.
On the same count and under the same terms, under `COC(=O)c1cc(=O)cc(C(=O)OC)o1` stands “inactive”.
With `COc1ccc(C[C@@H](C)[C@@H](C)Cc2ccc(OC)c(OC)c2)cc1OC`, the Potency is 12.2 µM (active).

Another experiment has as its target Nucleoprotein (Lymphocytic choriomeningitis virus (strain Armstrong)) (UniProt P09992). The experiment in a line: qHTS for Inhibitors of the Functional Ribonucleoprotein Complex (vRNP) of Lymphocytic Choriomeningitis Arenaviruses (LCMV): LCMV Primary Screen - GLuc reporter signal (AID 1347086). Note: nearly all actives have a fitted effect of over 70% in size. Particulars: LCMV minigenome vRNP cell assay, Gaussia luciferase reporter; series mostly up to 57.5 µM.
On to `CC(C)(C)[N+]([O-])=Cc1ccc(S(=O)(=O)O)cc1S(=O)(=O)O`, for which the Potency entry was “inactive”.
Consider `CCCCCC1CCCC(=O)O1` (configuration not stated), for which the Potency result is “inactive”.
Same read-out and setting: the value for `CCCC(=O)OC` was “inactive”.
The same measure, in the same setting: under `N[C@@H](CSS(=O)(=O)O)C(=O)O` stands “inactive”; under `CC(C)=CCC/C(C)=C/COC=O`, “inactive”; under `Nc1oc2ccccc2c1C(=O)Cc1ccccc1O[C@@H]1O[C@H](CO)[C@@H](O)[C@H](O)[C@H]1O`, “inactive”.
Same read-out and setting: under `COc1cc(C2c3cc4c(c(O)c3CC3COC(=O)C32)OCO4)cc(OC)c1O` (configuration not stated) stands “inactive”.
For `O=Cc1ccc(O)cc1O`, the Potency result was “inactive”.
The same measure, in the same setting: under `O=C(O)[C@@H]1Cc2c([nH]c3ccccc23)C2CCC(=O)N21` (some centres not stated) stands “inactive”.
For the molecule `CCCCC[C@H](O)/C=C/[C@H]1OC(=O)C[C@H](O)[C@@H]1C/C=C\CCCC(=O)O`, the activity change, negative = inhibition is 3.12% [at 5.82 µM].
On to `Cc1[nH]c(C=C2C(=O)Nc3ccc(S(=O)(=O)N(C)c4cccc(Cl)c4)cc32)c(C)c1C(=O)N1CCN(C)CC1`, for which the Potency entry is “inactive”.
The same measure, in the same setting: the value for `O=C1c2ccccc2C(=O)c2c(O)ccc(O)c21` was “inactive”; that for `CC1(C)O[C@@H]2C[C@@H]3[C@H]4C[C@@H](F)C5=CC(=O)C=C[C@]5(C)[C@@]4(F)[C@@H](O)C[C@]3(C)[C@]2(C(=O)CO)O1` was “inactive”; that for `CC12CCC(C1)C(C)(C)C2O` (configuration not stated) was “inactive”.
Still for that read-out and setting: the value for `C/C=C(\C)C(=O)O[C@H](c1cc2ccc(=O)oc2cc1OC)[C@@H](O)C(C)(C)O` was “inactive”; that for `C=C(C)c1cc2c(ccc3ccc(=O)oc32)o1` was “inactive”; that for `COC(=O)c1c(C)cc(O)c(C)c1O` was “inactive”.
Regarding `CC(C)(O)c1ccc2c(c1)CCC1C(C)(C(=O)O)CCCC21C` (configuration not stated), the Potency entry is “inactive”.
On the same count and under the same terms, under `CC(=O)c1c(O)cc(O)cc1O` stands “inactive”.
On the same count and under the same terms, under `COc1ccc([C@@H]2CC(=O)c3c(O)cc(O[C@@H]4OC(CO[C@@H]5OC(C)[C@H](O)[C@@H](O)[C@H]5O)[C@@H](O)[C@H](O)[C@H]4O)cc3O2)cc1O` (some centres not stated) stands “inactive”; under `COC(=O)c1ccc(N2CC3CNC(=O)C2(C(=O)OC)N3C)cc1` (configuration not stated), “inactive”; under `C=C1[C@H]2O[C@H]2[C@@H](OC(C)=O)[C@@]2(C)[C@@H](OC(C)=O)C[C@@H](OC(C)=O)[C@@](C)(O)[C@@H]2[C@@H](OC(C)=O)[C@@]2(O)[C@@H](C)C(=O)O[C@H]2[C@H]1Cl`, “inactive”.
On the same count and under the same terms, the value for `CCCCCCCCCCCCC(=O)CCCCC(=O)O` was “inactive”.
`CC(C)C[C@H](NC(=O)c1cc2ccccc2s1)C(=O)N1CCN(C(=O)[C@H](CO)NS(=O)(=O)c2ccc(Cl)cc2Cl)CC1`: the Potency entry was “inactive”.
For `CC[C@@H]1C=C(C)C[C@H](C)C[C@H](OC)[C@H]2O[C@@](O)(C(=O)C(=O)N3CCCC[C@@H]3C(=O)O[C@H](C(C)=C[C@@H]3CC[C@H](Cl)[C@H](OC)C3)[C@H](C)[C@@H](O)CC1=O)[C@H](C)C[C@H]2OC`, the Potency result is “inactive”.
Still for that read-out and setting: under `Fc1ccc(C(c2ccc(F)cc2)N2CCN(CC=Cc3ccccc3)CC2)cc1` stands “inactive”.
Still for that read-out and setting: under `CC(C)CNC(=O)/C=C/C=C/CCCC/C=C/c1ccc2c(c1)OCO2` stands “inactive”; under `CC1CC2CCCC(O)=C2C(=O)O1` (configuration not stated), “inactive”.
Still for that read-out and setting: the value for `Cc1[nH]c(C=C2C(=O)Nc3ccccc32)c(C)c1CCC(=O)O` was 34.3 µM (active); that for `CC1=CCC(C(C)C)=CC1` was “inactive”; that for `COc1cc2c(OC(C)=O)c3c(c(-c4ccc5c(c4)OCO5)c2cc1OC)C(=O)OC3` was “inactive”.
Consider `Oc1cc(O)cc(C=Cc2ccc(O)c(O)c2)c1`, for which the Potency result was “inactive”.
Still for that read-out and setting: the value for `COC(=O)c1cc(OC)cc(O)c1C(=O)c1c(O)cc(C)cc1O` was “inactive”; that for `CC(=O)O[C@H]1C[C@@H]2CC[C@@]1(C)C2(C)C` was “inactive”.
With `C/C=C(/C)C(=O)O[C@@H]1[C@H](OC(=O)C=C(C)C)c2c(ccc3ccc(=O)oc23)OC1(C)C`, the Potency result is “inactive”.
Same read-out and setting: the value for `Cc1cc2c(c(C)c1CCO)C(=O)[C@H](C)C2` was “inactive”; that for `CCCCCCCCCCCCCCCCC` was “inactive”.
The same measure, in the same setting: the value for `COc1ccc(C=CC(=O)Nc2ccccc2C(=O)O)cc1OC` was “inactive”; that for `COC(=O)c1cc(=O)cc(C(=O)OC)o1` was “inactive”; that for `COc1ccc(C[C@@H](C)[C@@H](C)Cc2ccc(OC)c(OC)c2)cc1OC` was 24.3 µM (active).
